Assay results reported in PubChem BioAssay (NCI).
Values joined by “and” are separate entries in the source; they are usually repeats but may differ in a detail not shown here. Equal values may be shown once. The panel holds about 79,000 compounds, 15% with a hit somewhere; the sample as a whole holds those more often. Rule as the data show it: active = growth inhibition above about 70%; inactive = the rest.

Tests used:
[1] = NCI Yeast Anticancer Drug Screen. Data for the rad50 strain (AID 155);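 also: 0% = growth of vehicle-only cultures of the same strain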; conditions: S. cerevisiae rad50 strain growth inhibition, active compounds read high; at 50.0 µM unless noted
Method in brief: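 Cells are treated with compound, grown, and their growth is then scored against vehicle-only cultures of the same repair-deficient yeast strain.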

[2] = NCI Yeast Anticancer Drug Screen. Data for the mec2-1 strain (AID 157); conditions: S. cerevisiae mec2-1 strain, active compounds read high; at 50.0 µM unless noted
Method in brief: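 Cells of the genetically defined mec2-1 yeast strain are incubated with test compound. Inhibition of growth is calculated against vehicle-treated controls.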

[3] = NCI Yeast Anticancer Drug Screen. Data for the sgs1 mgt1 strain (AID 161);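 also: 0% = growth of cultures given vehicle only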; conditions: S. cerevisiae sgs1 mgt1 strain, active compounds read high; at 50.0 µM unless noted
Method in brief: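 Mutant yeast exposed to compound; growth scored against vehicle-only wells.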

[4] = NCI Yeast Anticancer Drug Screen. Data for the cln2 rad14 strain (AID 165);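 also: 0% = growth equal to vehicle treated cultures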; conditions: S. cerevisiae cln2 rad14 strain, active compounds read high; at 50.0 µM unless noted
Method in brief: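 The screen exposed genetically defined yeast (cln2 rad14) to test compounds and scored growth inhibition relative to vehicle-treated controls.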

[5] = NCI Yeast Anticancer Drug Screen. Data for the bub3 strain (AID 167); conditions: S. cerevisiae bub3 mutant strain, active compounds read high; at 50.0 µM unless noted
Method in brief: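 Part of a panel of yeast mutants defective in DNA damage repair or cell cycle regulation. Each strain is grown with compound, and inhibition is calculated relative to solvent-treated cultures.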

[6] = NCI Yeast Anticancer Drug Screen. Data for the mlh1 rad18 strain (AID 175); conditions: S. cerevisiae mlh1 rad18 strain growth inhibition, active compounds read high; at 50.0 µM unless noted
Method in brief: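 Compound-treated yeast growth, normalised to vehicle controls. Strain bears defined DNA repair mutations.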

Measured: growth inhibition

CC(C)CCCC(C)[C@H]1CCC2C3CC=C4C[C@@H](OC(=O)CC(CC(=O)[O-])C(=O)[O-])CC[C@]4(C)C3CC[C@@]21C.N.N.[Pt+4] (stereo partly specified)
inactive: [1] 26.2% | [2] 13.1% | [3] 11.7% | [4] 4.2% | [5] 12.6% | [6] 0.35%

CC(C)=NOc1ccccc1[N+](=O)[O-]
inactive: [1] 8.65% | [2] 6.15% | [3] 7.15% | [4] -14.7% | [5] -13.2% | [6] 12.1%

COc1ccc(Cl)c2c(=O)c3ccccc3[nH]c12
inactive: [1] -3.45% | [2] 7.65% | [3] 2.5% | [4] -35.1% | [5] -12.3% | [6] 12.8%

CSC(=S)N/N=C(\C)c1cccs1
inactive: [1] 7.05% | [2] 1.85% | [3] 4.75% | [4] -50.9% | [5] -47.5% | [6] 10.8%

Cc1ccc(C(=O)O)cc1
inactive: [1] 2.95% | [2] -17% | [3] 0.65% | [4] -15.6% | [5] 8.85% | [6] -2.2%

COC(=O)Cc1cc(C)n(C)c(=O)c1CN1C(=O)c2ccccc2C1=O
inactive: [1] 10.6% | [2] -10.9% | [3] 5.4% | [4] 12.4% | [5] -11.2% | [6] 20.8%

CCN(CC)C(=O)c1cc(OC)c(C(=O)N(CC)CC)cc1OC
inactive: [1] -21.9% | [2] -0.35% | [3] 4.15% | [4] -15.2% | [5] -9.4% | [6] -8.2%

CC(C)(C)CC(C)(C)c1ccc(O)c(CN2CCCCC2)c1
inactive: [1] 10.2% | [2] 8.55% | [3] 26.1% | [4] -6.7% | [5] 16.6% | [6] 8.65%

COc1cc(CCC(NC(C)=O)c2cccc(O)c(=O)c2)cc(OC)c1OC (stereo unspecified)
inactive: [1] -10.2% | [2] -4.6% | [3] 17.2% | [4] -33.5% | [5] -3.35% | [6] 8.1%

S=c1sc2c(s1)SCCCCSCCCCSc1sc(=S)sc1SCCCCSCCCCS2
inactive: [1] 13.3% | [2] 8.6% | [3] 1.1% | [4] 16.1% | [5] 6.75% | [6] -29.4%

O=C(COc1ccc(Cl)cc1)N1CCN(C(=O)COc2ccc(Cl)cc2)c2ccccc21
inactive: [1] 11.7% | [2] 3.05% | [3] 23.9% | [4] 11.1% | [5] 11.6% | [6] -1.05%

CC(C)(C)NSc1nc2ccccc2s1
inactive: [1] -21.8% | [2] 2.45% | [3] -12.7% | [4] 4.2% | [5] -2.5% | [6] -8.5%

CCCCOC(=O)C(C)OC(=O)C(C)Oc1cc(Cl)c(Cl)cc1Cl (stereo unspecified)
inactive: [1] -1.65% | [2] -3.95% | [3] 0.3% | [4] 16.9% | [5] 3.9% | [6] -0.8%

CC(C)CCn1c(=O)c2c(ncn2C)n(C)c1=O
inactive: [1] 21.9% | [2] 20.3% | [3] 22.9% | [4] 10.2% | [5] -0.5% | [6] 13.2%

CC(=O)NS(=O)(=O)c1ccc(NC(=O)/C=C/C(=O)O)cc1
inactive: [1] 1.1% and -16.6% | [2] -15.7% and -18.1% | [3] -0.45% | [4] -3.05% | [5] -11.7% | [6] 19.9% and -18%

CC(C)N1C(=O)c2cccc(Cl)c2C1=O (tested in a mixture with another compound)
inactive: [1] 10.8% | [2] 4.1% | [3] 37.3% | [4] 37.6% | [5] -7.85% | [6] 1.4%

COc1cc(/C=C/c2ccc(N(C)C)cc2)oc(=O)c1
inactive: [1] 21.5% | [2] 5.45% | [3] 26.6% | [4] 6.85% | [5] 5.65% | [6] 0.25%

CCNC(=O)CCCC(=O)OC
inactive: [1] 9.75% | [2] 4.55% | [3] 18.9% | [4] 14.6% | [5] 7.35% | [6] 2.2%

CC(=O)OC1CC(n2cc(F)c(=O)[nH]c2=O)OC1CO (stereo unspecified)
inactive: [1] 7.95% | [2] 12.2% | [3] -10.4% | [4] -17% | [5] -0.45% | [6] 2.5%

CCCn1/c(=N\N=O)sc2ccccc21
inactive: [1] -0.45% | [2] 2.9% | [3] -5.5% | [4] -29.6% | [5] -23.1% | [6] 7%

COc1cc(C2CC(C)(Nc3ccccc3)Oc3cc4c(cc32)OCO4)cc(OC)c1OC (stereo unspecified)
inactive: [1] -6.35% | [2] -13.7% | [3] -3.55% | [4] 4.95% | [5] 4.1% | [6] -14.2%

NCC(=O)c1ccc(CCC(=O)O)cc1
inactive: [1] 3.1% | [2] -0.25% | [3] -0.75% | [4] 0.25% | [5] 6.3% | [6] 2.6%

CCSc1[nH]c(Nc2nc(-c3ccccc3)n(-c3ccccc3)n2)c(C(N)=O)c1C(N)=O
inactive: [1] -16.9% | [2] 1.35% | [3] 7.8% | [4] -5.85% | [5] -9.75% | [6] 7%

O=COCCCOCCCOc1ccccc1
inactive: [1] 14.3% | [2] -11.8% | [3] -9.35% | [4] -37.4% | [5] -5.6% | [6] 28.4%

CN(C)c1ccc(NC(=O)C(c2ccccc2)c2ccccc2)cc1
inactive: [1] 6.8% | [2] -14.6% | [3] 0.4% | [4] -23.8% | [5] 4.35% | [6] -12.9%

Cc1cc(S(=O)(=O)Nc2n[nH]c(N)n2)c(S)cc1Cl
inactive: [1] 11.4% | [2] 7.45% | [3] -6.65% | [4] -4.6% | [5] 1.1% | [6] 12.8%

CC/C=C/C(=O)CC(O)(C(F)(F)F)C(F)(F)F
inactive: [1] -30.9% | [2] 9.1% | [3] 12.5% | [4] -20.9% | [5] -29.8% | [6] -20.8%

CC(=O)Nc1ccc2ccccc2c1[N+](=O)[O-]
inactive: [1] -11.1% | [2] -14.4% | [3] -17.4% | [4] -64.5% | [5] -35.8% | [6] 15.7%

NNC(=O)CC(=O)NN
inactive: [1] 6.9% | [2] 2.05% | [3] -11.4% | [4] -10.7% | [5] 2.95% | [6] 18.4%

CCOc1ccccc1N1CCN(CC(O)CSc2ccccc2)CC1 (stereo unspecified)
inactive: [1] 1.3% | [2] -9.25% | [3] -6.2% | [4] -33.6% | [5] 4.95% | [6] -2.65%

CNc1ccc(C=C2C=CC=C2)cc1
inactive: [1] 41.2% | [2] 1.7% | [3] 48.7% | [4] 5.2% | [5] 7.4% | [6] 55.7%

CC(=O)Nc1cc(C(=O)Nc2cc(C(=O)Nc3cc(C(=O)Nc4cc(C(=O)Nc5cc(C(=O)NCCC(=O)NCCCN(C)C)n(C)c5)n(C)c4)n(C)c3)n(C)c2)n(C)c1
inactive: [1] 9.7% | [2] -41.5% | [3] -18.6% | [4] -4% | [5] -31.9% | [6] -37.8%

O=C(Cn1c(=O)ccn(C2OC(CO)C(O)C2F)c1=O)c1ccc(F)cc1 (stereo unspecified)
inactive: [1] -2.5% | [2] 0.3% | [3] -30.9% | [4] -48.8% | [5] 0.6% | [6] 3.1%

CCOC(=O)c1ccc(O)c(NC(C)=O)c1
inactive: [1] -11.7% | [2] 18.1% | [3] 0.15% | [4] -42.5% | [5] 10% | [6] -7.15%

CCOc1ccccc1Nc1ccc(N)cc1S(=O)(=O)O
inactive: [1] 9.45% | [2] 0.85% | [3] -31.5% | [4] -6.2% | [5] 1.35% | [6] -8.05%

CC1(C)OC(=O)C(Cc2ccccc2)(Cc2ccccc2)C(=O)O1
inactive: [1] 2.2% | [2] -19.9% | [3] -11.8% | [4] 30.1% | [5] -17.1% | [6] -13.9%

CCCCN(Cc1ccccc1)C(=S)Nc1ccccc1
inactive: [1] 17.4% | [2] 47.8% | [3] 64.4% | [4] 1.85% | [5] 63.5% | [6] 67.3%

COc1ccc(Nc2nc3ccccc3nc2-c2cccs2)cc1OC
inactive: [1] -5.8% | [2] -2% | [3] 13.9% | [4] 9.3% | [5] -0.7% | [6] -23.4%

CC(CC(=O)c1cccc2ccccc12)C(=O)O (stereo unspecified)
inactive: [1] 19% | [2] 3.3% | [3] 2.85% | [4] 0.55% | [5] -10.7% | [6] 24.3%

O=[N+]([O-])c1cccnc1S(=O)(=O)c1ccccc1
inactive: [1] 36.9% | [2] 5.7% | [3] 12.2% | [4] 4.75% | [5] 6.2% | [6] -0.15%

COc1ccc2[nH]c3c(=O)[nH]ncc3c2c1
inactive: [1] -1.9% | [2] -0.95% | [3] -7.5% | [4] -3.05% | [5] 9.8% | [6] 9.05%
